Source: PubChem BioAssay (NCATS)
Results filed as inconclusive are left out. Activity calls are given as the source filed them. Calls follow the shape of the dose curve; as a rule, active = well fitted cell-killing curve with a large enough effect; inconclusive = small, poorly fitted or top-dose-only effect, or effect the other way; inactive = no such curve, though single readings can be large or run the other way.

assay: Viability qHTS for spleen associated tyrosine kinase inhibitor (SYKi) drug resistant MV4-11 cells (AID 1963824); settings: SYKi-resistant MV4-11 viability, CellTiter-Glo, 72 h; series mostly up to 45 µM; also: nearly all actives have a fitted effect of over 35% in size
How it was run: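 CellTiter-Glo luminescence, read 10 min after reagent addition, reports viability after a 72 hr compound exposure. Cells are an MV4-11 line made resistant to SYK inhibition, seeded at 500 per well onto compound-containing plates.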
Potency is read from the fitted curve at half-maximal effect.

Row | Structure (SMILES) | Potency
1 | CC(C)(CO)c1cc2cc(NC(=O)C3(c4ccc5c(c4)OC(F)(F)O5)CC3)c(F)cc2n1CC(O)CO (centres undefined) | 16.4 µM (active)
2 | CN(C/C=C/c1ccccc1)Cc1cccc2ccccc12 | inactive
3 | COc1cc(N2CCC(O)CC2)ccc1Nc1nc(Nc2ccccc2S(=O)(=O)C(C)C)c2[nH]cnc2n1 | 2.06 µM (active)
4 | O=S(=O)(/N=C/c1c(O)ccc2ccccc12)c1cccs1 | inactive
5 | CCC(C)(NC(=O)C(CCC(N)=O)NC(=O)C1CC(O)CN1C(=O)C(C)(C)NC(=O)C(C)(C)NC(=O)C(CC(C)C)NC(=O)CNC(=O)C(NC(=O)C(C)(C)NC(=O)C(C)(C)NC(=O)C(C)(C)NC(=O)C(Cc1ccccc1)NC(C)=O)C(C)C)C(=O)N1CC(O)CC1C(=O)NC(C)(C)C(=O)NC(CO)Cc1ccccc1 (centres undefined) | 0.616 µM (active)
6 | Cc1nc2sccn2c(=O)c1CCN1CCC(=C(c2ccc(F)cc2)c2ccc(F)cc2)CC1 | 11.9 µM (active)
7 | O=C(OCC1=C[C@@H](O)[C@@H]2C=CO[C@@H](O[C@@H]3O[C@H](CO)[C@@H](O)[C@H](O)[C@H]3O)[C@H]12)c1ccc(O)cc1 | inactive
8 | CC(=O)CC/C=C(\C)CC/C=C(\C)CC/C=C(\C)CCC=C(C)C | inactive
9 | NC(N)=NCCC[C@H](NC(=O)c1sccc1NS(=O)(=O)c1cccc2nsnc12)C(=O)O | inactive
10 | COC1CC(=O)C23C(=O)NC(CC(C)C)C2C(C)C(C)=CC3/C=C(\C)CCC1O (centres undefined) | 7.96 µM (active)
11 | C=CC(C)(C)C12CC3C(=O)NC(Cc4cnc[nH]4)C(=O)N3C1Nc1ccccc12 (centres undefined) | inactive
12 | CCn1c(=O)n([C@H]2CCCN(c3nccc(-c4cc5ccccc5o4)n3)C2)c2ccccc21 | 23.1 µM (active)
13 | COc1ccc(C2OCC3C(c4cc(OC)c5c(c4)OCO5)OCC23)cc1OC (centres undefined) | 8.93 µM (active)
14 | C[C@@H]1O[C@@H](O[C@H]2[C@H](O)[C@@H](O)[C@H](OC3CCC4(C)C5CCC(C)(C(CO)OC6OC(CO)C(O)C(O)C6O)CC5=CCC4C3(C)C)O[C@@H]2CO)[C@H](O)[C@H](O)[C@H]1O (some centres undefined) | inactive
15 | COc1ccc(Oc2cc(C)c(-c3csc(NC(=O)c4ccncc4)n3)c(C)c2)cc1 | 0.092 µM (active)
16 | N[C@H]1Cc2ccccc2N(O)C1=O | inactive
17 | CC1(C)CCCC2(C)C3=C(C(=O)OC3O)C(O)CC12 (centres undefined) | inactive
18 | NC(=O)[C@H]1CCCCc2c1[nH]c1ccc(Cl)cc21 | inactive
19 | Cc1c(O)cc2c(c1O)COC1(O)CCCOC21 (centres undefined) | inactive
20 | OC[C@@]1(O)CO[C@H](OC[C@H]2O[C@@H](OC(CCCCc3ccc(O)cc3)CCc3ccc(O)cc3)[C@H](O)[C@@H](O)[C@@H]2O)[C@@H]1O (some centres undefined) | inactive
21 | COc1cc(N2CCC(N3CCN(C)CC3)CC2)ccc1Nc1ncc(Cl)c(-c2c[nH]c3ccccc23)n1 | 0.0116 µM (active)
22 | O=C(c1ccccc1)c1ccc2nc(NC(=O)c3csc(C4CCN(c5ncnc6ccsc56)CC4)n3)[nH]c2c1 | 2.31 µM (active)
23 | O=C(O)c1cccc(CN2C(=O)/C(=C(\c3ccccc3)c3ccc(Cl)cc3)c3ccccc32)c1 | 20.6 µM (active)
24 | C/C=C(/C)C(=O)O[C@H]1[C@H](OC(=O)/C(C)=C\C)[C@@]23C(CC1(C)C)[C@]1(CCC4[C@@]5(C)CC[C@H](O[C@@H]6O[C@H](C(=O)O)[C@@H](O)[C@H](O[C@@H]7O[C@H](CO)[C@H](O)[C@H](O)[C@H]7O[C@@H]7O[C@@H](C)[C@H](O)[C@@H](O)[C@H]7O[C@@H]7OC[C@@H](O)[C@H](O)[C@H]7O)[C@H]6O[C@@H]6O[C@H](CO)[C@H](O)[C@H](O)[C@H]6O)C(C)(C)C5CC[C@@]4(C)[C@]1(C)C[C@H]2O)O[C@H]3O (some centres undefined) | 0.776 µM (active)
25 | CCCCCCCCCCCCCC#CC(=O)[C@@H]1COC(C)(C)N1C(=O)OC(C)(C)C | inactive
26 | O=C1CC2(CCCC2)[C@H](O)C(=O)N1CCCCN1CCN(c2ncccn2)CC1 | inactive
27 | CC(=O)O[C@@H]1CC[C@@]2(C)C(CC[C@]3(C)C2[C@H](O)C=C2[C@H]4[C@@H](C)[C@H](C)CC[C@]4(C)CC[C@]23C)[C@@]1(C)C(=O)O (some centres undefined) | 7.09 µM (active)
28 | CC(=O)O[C@@H]1CC2C(/C=C(\C)C(=O)[C@@]3(O)C[C@@H](C)[C@H](OC(=O)c4ccccc4)C3/C=C/1C)C2(C)C (some centres undefined) | 10 µM (active)
29 | C=C1CC2OC(=O)C(COC)C2C(OC(=O)/C(C)=C\C)CC2(C)OC1=CC2=O (centres undefined) | 0.805 µM (active)
